The panel holds about 83,000 compounds, 20% with a hit somewhere; the sample as a whole holds those more often.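 Single-concentration screen, 48 h exposure, 96-well plates. Endpoint: percent growth. Below 10 = active.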 Values without a mark were called inactive. Activity calls are given as the source filed them.

Results on 39 molecules are retold here after PubChem BioAssay (NCI).

The test system of one assay is PC-3 prostate. The assay is described as follows: NCI-60 one-dose screen, 48 h (100 = growth as untreated, 0 = no growth, -100 = all killed). As to conditions: 10 µM unless noted.
On to `NS(=O)(=O)c1ccc(-n2nc(-c3ccc(Cl)cc3)ccc2=O)cc1`, for which the growth is 85.6%.
For `Nc1nc(Cl)cc(NCCCCNc2cc(Cl)nc(N)n2)n1`, the growth was 95.8%.
On the same count and under the same terms, the value for `Fc1ccc(/C=N/n2c(-c3cc(Cl)cc(Cl)c3Cl)nn(CNc3ccc(Cl)nn3)c2=S)cc1` was 86.7%; that for `COc1cc(-c2nc3ccccc3s2)ccc1OCc1nc2n(n1)S(=O)(=O)c1ccccc1N2C` was 80.8%; that for `Cc1c(Cl)ccc2c(C(=O)Cl)cc(-c3ccccc3)nc12` was 96%.
On to `CN1CCN(Cn2nc(-c3cc(Cl)cc(Cl)c3Cl)n(/N=C/c3ccc(Cl)cc3)c2=S)CC1`, for which the growth is 82.4%.
As to `COc1cc2nc(C(=O)N3CCCCC3)cc(Nc3ccccc3)c2cc1OC`, the growth was 114%.
Same read-out and setting: as for `COc1ccccc1N1CCN(CC(O)COc2c(Br)c(Br)c(Br)c3c2OC(C)(C)C3)CC1` (stereo not drawn), the figure is 18.9%; as for `COc1cc(Cn2cc3c(c2)-c2onc(CO)c2CC3)cc(OC)c1OC`, 88.7%.
Consider `CN1CCN(C(=O)/C=C/c2ccc([N+](=O)[O-])o2)CC1`, for which the growth is 95.7%.
For the molecule `CC(C)C1(C(C)C)NC(=O)NC1=O`, the growth was 93.3%.
For `COc1cc(/C=C/C(=O)c2c(C)n([O-])c3cc(C)c(C)cc3[n+]2=O)cc(OC)c1OC`, the growth is 59.6%.
On the same count and under the same terms, the value for `COc1cc(/C=C\c2cc(/C=C\c3ccc(O)c(OC)c3)n(C(=O)CNc3ccccc3OC)n2)ccc1O` was 64.2%; that for `OCc1cn(-c2ccc(Cl)cc2)nc1-c1ccc(O)cc1` was 96.5%; that for `CCc1c2cc(Cl)ccc2n2cc(Cc3ccccc3)[nH]c(=O)c12` was 97.4%.
On the same count and under the same terms, the value for `Nc1ncnc2c1ccn2-c1cccc(NC(=O)c2cccc(C(F)(F)F)c2)c1` was 51.7%; that for `COc1ccc(Cl)cc1NC(=O)c1cc2c([nH]1)-c1nc(NC(=O)C(C)(C)C)sc1CC2` was 61.4%.
For the molecule `COc1ccc(-c2coc3c(CO)c(O)ccc3c2=O)cc1`, the growth is -27.7% (active).
In the case of `CC(=O)c1cc2c(c(O)c1C)C(=O)C(=O)c1c(O)cccc1-2`, the growth is -26.4% (active).
Still for that read-out and setting: as for `O=C(Cn1c2ccccc2c2ccncc21)N/N=C\c1ccc2ccccc2c1`, the figure is 13.8%; as for `OC(COc1ccccc1Cl)CN1CCN(c2ccc(Cl)cc2)CC1` (stereo not drawn), 85.1%.
Consider `O=C(Nc1ccc(-n2ccc3c(NC(=O)c4ccccc4)nccc32)cc1)c1cccc(C(F)(F)F)c1`, for which the growth is 40.4%.
Consider `Cc1cc(N2CCOCC2)nc(N(CCNc2ccnc3cc(Cl)ccc23)Cc2ccco2)n1`, for which the growth is 46.7%.
Same read-out and setting: as for `CCCCC(=O)Nc1nc2ccc(SCCC)cc2s1`, the figure is 47.8%; as for `COc1cc2ncnc(Oc3ccc(NC(=O)Nc4ccc(CN5CCOCC5)c(C(F)(F)F)c4)c4ccccc34)c2cc1OC`, 40%.
Still for that read-out and setting: as for `FC(F)(F)c1cccc([Si](F)(c2cccc(C(F)(F)F)c2)c2cccc(C(F)(F)F)c2)c1`, the figure is 24.2%.
On the same count and under the same terms, the value for `O=C(O)c1cccc(S(=O)(=O)c2ccccc2)c1` was 100%.
For `C=C1C(=O)O[C@H]2[C@H]1CC/C(COC(=O)CCCC(=O)OC/C1=C/CC[C@@]3(C)O[C@H]3[C@H]3OC(=O)C(=C)[C@@H]3CC1)=C\CC[C@@]1(C)O[C@@H]21`, the growth is 55.2%.
Take `Cc1c(F)cccc1NC(=O)c1sc2nc3c(cc2c1N)CCCCC3`: the growth is 70.7%.
For `O=C(Nc1cccc([N+](=O)[O-])c1)Nc1cccc([N+](=O)[O-])c1`, the growth is 12.7%.
On the same count and under the same terms, the value for `O=C(N/N=C1\SCC(=O)N1c1ccccc1)c1cc(-c2cc3ccccc3o2)nn1-c1ccccc1` was 86.9%; that for `COc1cc(-c2nc(N)n(CC(=O)Nc3ccc(/C(C)=N\O)cc3)n2)cc(OC)c1OC` was 76.7%.
On the same count and under the same terms, as for `O=C(Cn1c2ccccc2c2ccncc21)N/N=C/c1c[nH]c2ccccc12`, the figure is 78.8%.
The same measure, in the same setting: as for `CCCN1C(=O)CSC1=Nc1ccc2cc3ccc(N=C4SCC(=O)N4CCC)cc3nc2c1`, the figure is 16.7%.
On to `CCc1cccc(C)c1NC(=O)c1sc2nc3c(cc2c1N)CCCCC3`, for which the growth is 35.5%.
Still for that read-out and setting: the value for `NC(=S)NNC1CCCCC1` was 87.7%; that for `CC(C)(C)C(=O)Nc1nc2c(s1)CCc1ccn(S(=O)(=O)c3ccccc3)c1-2` was 81.1%.
On the same count and under the same terms, the value for `Nc1ncnc2c1c(-c1ccc(Oc3ccccc3)cc1)nn2C[C@@H]1SSC[C@H]1O` was 55.7%; that for `Cc1ccc[n+](CC(=O)c2cccc3ccccc23)c1` was 101%.

The next assay relates to SK-MEL-5 melanoma. The description is as above. As to conditions: 10 µM unless noted.
For `NS(=O)(=O)c1ccc(-n2nc(-c3ccc(Cl)cc3)ccc2=O)cc1`, the growth was 83.1%.
Still for that read-out and setting: the value for `Nc1nc(Cl)cc(NCCCCNc2cc(Cl)nc(N)n2)n1` was 111%; that for `Fc1ccc(/C=N/n2c(-c3cc(Cl)cc(Cl)c3Cl)nn(CNc3ccc(Cl)nn3)c2=S)cc1` was 102%.
The same measure, in the same setting: the value for `COc1cc(-c2nc3ccccc3s2)ccc1OCc1nc2n(n1)S(=O)(=O)c1ccccc1N2C` was 82.1%; that for `Cc1c(Cl)ccc2c(C(=O)Cl)cc(-c3ccccc3)nc12` was 96.5%; that for `CN1CCN(Cn2nc(-c3cc(Cl)cc(Cl)c3Cl)n(/N=C/c3ccc(Cl)cc3)c2=S)CC1` was 92.3%.
Consider `COc1cc2nc(C(=O)N3CCCCC3)cc(Nc3ccccc3)c2cc1OC`, for which the growth was 95.6%.
On the same count and under the same terms, as for `COc1ccccc1N1CCN(CC(O)COc2c(Br)c(Br)c(Br)c3c2OC(C)(C)C3)CC1` (stereo not drawn), the figure is 7.43% (active); as for `COc1cc(Cn2cc3c(c2)-c2onc(CO)c2CC3)cc(OC)c1OC`, 83.3%; as for `CN1CCN(C(=O)/C=C/c2ccc([N+](=O)[O-])o2)CC1`, 90.1%.
The same measure, in the same setting: the value for `CC(C)C1(C(C)C)NC(=O)NC1=O` was 91.5%; that for `COc1cc(/C=C/C(=O)c2c(C)n([O-])c3cc(C)c(C)cc3[n+]2=O)cc(OC)c1OC` was 59%.
Still for that read-out and setting: as for `COc1cc(/C=C\c2cc(/C=C\c3ccc(O)c(OC)c3)n(C(=O)CNc3ccccc3OC)n2)ccc1O`, the figure is 44.8%; as for `OCc1cn(-c2ccc(Cl)cc2)nc1-c1ccc(O)cc1`, 95.4%; as for `CCc1c2cc(Cl)ccc2n2cc(Cc3ccccc3)[nH]c(=O)c12`, 104%.
As for `Nc1ncnc2c1ccn2-c1cccc(NC(=O)c2cccc(C(F)(F)F)c2)c1`, the growth is 41.1%.
With `COc1ccc(Cl)cc1NC(=O)c1cc2c([nH]1)-c1nc(NC(=O)C(C)(C)C)sc1CC2`, the growth is 55.5%.
The same measure, in the same setting: the value for `COc1ccc(-c2coc3c(CO)c(O)ccc3c2=O)cc1` was 58.7%; that for `CC(=O)c1cc2c(c(O)c1C)C(=O)C(=O)c1c(O)cccc1-2` was -97.9% (active); that for `O=C(Cn1c2ccccc2c2ccncc21)N/N=C\c1ccc2ccccc2c1` was 15.4%.
The same measure, in the same setting: as for `OC(COc1ccccc1Cl)CN1CCN(c2ccc(Cl)cc2)CC1` (stereo not drawn), the figure is 104%; as for `O=C(Nc1ccc(-n2ccc3c(NC(=O)c4ccccc4)nccc32)cc1)c1cccc(C(F)(F)F)c1`, 16.5%; as for `Cc1cc(N2CCOCC2)nc(N(CCNc2ccnc3cc(Cl)ccc23)Cc2ccco2)n1`, 39.7%.
Same read-out and setting: the value for `CCCCC(=O)Nc1nc2ccc(SCCC)cc2s1` was 42.7%; that for `COc1cc2ncnc(Oc3ccc(NC(=O)Nc4ccc(CN5CCOCC5)c(C(F)(F)F)c4)c4ccccc34)c2cc1OC` was -26.5% (active).
In the case of `FC(F)(F)c1cccc([Si](F)(c2cccc(C(F)(F)F)c2)c2cccc(C(F)(F)F)c2)c1`, the growth is 84.2%.
`O=C(O)c1cccc(S(=O)(=O)c2ccccc2)c1`: the growth is 97%.
Still for that read-out and setting: the value for `C=C1C(=O)O[C@H]2[C@H]1CC/C(COC(=O)CCCC(=O)OC/C1=C/CC[C@@]3(C)O[C@H]3[C@H]3OC(=O)C(=C)[C@@H]3CC1)=C\CC[C@@]1(C)O[C@@H]21` was 33.4%.
Consider `Cc1c(F)cccc1NC(=O)c1sc2nc3c(cc2c1N)CCCCC3`, for which the growth is 39.2%.
Same read-out and setting: as for `O=C(Nc1cccc([N+](=O)[O-])c1)Nc1cccc([N+](=O)[O-])c1`, the figure is 55%.
Still for that read-out and setting: the value for `O=C(N/N=C1\SCC(=O)N1c1ccccc1)c1cc(-c2cc3ccccc3o2)nn1-c1ccccc1` was 101%.
Same read-out and setting: as for `COc1cc(-c2nc(N)n(CC(=O)Nc3ccc(/C(C)=N\O)cc3)n2)cc(OC)c1OC`, the figure is 97.9%.
`O=C(Cn1c2ccccc2c2ccncc21)N/N=C/c1c[nH]c2ccccc12`: the growth was 4.85% (active).
Same read-out and setting: as for `CCCN1C(=O)CSC1=Nc1ccc2cc3ccc(N=C4SCC(=O)N4CCC)cc3nc2c1`, the figure is -17.7% (active); as for `CCc1cccc(C)c1NC(=O)c1sc2nc3c(cc2c1N)CCCCC3`, 14.2%.
For the molecule `NC(=S)NNC1CCCCC1`, the growth was 95.1%.
Consider `CC(C)(C)C(=O)Nc1nc2c(s1)CCc1ccn(S(=O)(=O)c3ccccc3)c1-2`, for which the growth was 99.9%.
Regarding `Nc1ncnc2c1c(-c1ccc(Oc3ccccc3)cc1)nn2C[C@@H]1SSC[C@H]1O`, the growth was -59.6% (active).
In the case of `Cc1ccc[n+](CC(=O)c2cccc3ccccc23)c1`, the growth is 99.7%.
